From PubChem BioAssay (NCATS)
Results filed as inconclusive are left out. Active and inactive are the calls of the source. Unless noted, the call rests on the fitted dose curve; in most records, active means well fitted curve in the direction sought with a large enough effect; inconclusive means small, poorly fitted or top-dose-only effect, or another doubt; inactive means no such curve, though single readings can be large; an effect the other way counts as inactive or inconclusive.

Key:
[1] = AP1 Signaling Pathway (AID 357; active means well fitted curve in either direction with a large enough effect, not every such curve was filed as active;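 further: ME-180 reporter cells stimulated with EGF at its EC50 level; on the % scale 0 is the no-effect control and ±100 the full control effect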); details: ME-180 AP-1-bla reporter, EGF-induced, beta-lactamase ratio, 5 h; at 38 µM (top of the series)
In short: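 AP-1-bla ME-180 cells, Opti-MEM + 0.5% dialyzed FBS, plated overnight 37 °C. Cpd titration + EC50 EGF, 5 h 37 °C. CCF4 2.5 h RT; ex 405, em 460/530 ratio → %activity, AC50.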

[2] = NFAT Signaling Pathway (AID 444; active means well fitted curve in either direction with a large enough effect, not every such curve was filed as active;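 further: carbachol stimulus at about its EC50 of 1 µM final; on the % scale 0 is the no-effect control and ±100 the full control effect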); details: Jurkat NFAT-bla M1, carbachol, beta-lactamase ratio, 5 h; at 38 µM (top of the series)
In short: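 Jurkat cells carrying an NFAT-driven β-lactamase reporter and co-transfected muscarinic M1 receptor were treated with compound plus carbachol (1 uM final, an EC50 level) for 5 h at 37 °C. CCF4 loading followed for 1 h at RT; 460/530 nm ratio gave %activity.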

[3] = Stat Signaling Pathway (AID 446; active means well fitted curve in either direction with a large enough effect, not every such curve was filed as active;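 further: ME-180 cervical cancer cells given 40 pM IL-6 alongside compound; SIE-controlled beta-lactamase reporter measured as 460/530 nm FRET emission ratio; on the % scale 0 is the no-effect control and ±100 the full control effect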); details: ME-180 SIE beta-lactamase reporter, IL-6 stimulated, 5 h; at 38 µM (top of the series)
In short: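 ME-180 SIE-bla cells; overnight plating; cpd + IL-6 40 pM, 5 h, 37 C; LiveBLAzer 2.5 h RT; 460/530 nm emission ratio. Normalized to 300 pM IL-6 and 125 nM JAK inhibitor controls.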

[4] = target: Glucocorticoid receptor (Homo sapiens) (UniProt P04150); test: GR-GFP Redistribution (AID 450;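 active means compounds whose dose series gives a full or clear partial fitted curve of increased nuclear translocation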; further: potency means the concentration at half of the fitted maximal effect); details: U2OS GR-GFP nuclear translocation, laser cytometry, 2 h
Sequence of Glucocorticoid receptor (Homo sapiens) (P04150 whole entry, looked up, the tested form may be a part): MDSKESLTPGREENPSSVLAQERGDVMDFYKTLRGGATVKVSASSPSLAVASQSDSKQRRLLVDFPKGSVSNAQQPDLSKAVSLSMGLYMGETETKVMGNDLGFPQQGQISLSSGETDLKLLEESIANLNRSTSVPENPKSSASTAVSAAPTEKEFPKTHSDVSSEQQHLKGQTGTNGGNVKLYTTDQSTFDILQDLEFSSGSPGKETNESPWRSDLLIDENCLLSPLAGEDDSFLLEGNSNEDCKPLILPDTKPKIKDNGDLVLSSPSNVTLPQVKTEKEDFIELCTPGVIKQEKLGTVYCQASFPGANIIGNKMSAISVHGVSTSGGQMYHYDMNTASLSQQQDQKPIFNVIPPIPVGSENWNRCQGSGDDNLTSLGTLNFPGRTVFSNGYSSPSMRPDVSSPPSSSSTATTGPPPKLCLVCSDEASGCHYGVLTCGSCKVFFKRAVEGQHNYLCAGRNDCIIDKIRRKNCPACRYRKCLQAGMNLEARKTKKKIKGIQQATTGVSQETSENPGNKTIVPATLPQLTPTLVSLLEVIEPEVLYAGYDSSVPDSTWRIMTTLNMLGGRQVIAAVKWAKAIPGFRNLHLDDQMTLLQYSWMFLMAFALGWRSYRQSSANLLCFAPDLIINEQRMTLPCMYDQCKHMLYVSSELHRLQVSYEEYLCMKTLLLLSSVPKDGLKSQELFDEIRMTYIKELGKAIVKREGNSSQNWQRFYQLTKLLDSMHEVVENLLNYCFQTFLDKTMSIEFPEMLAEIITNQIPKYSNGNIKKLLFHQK

[5] = target: Glucocorticoid receptor (Homo sapiens) (UniProt P04150); test: GR-EFC Redistribution (AID 451; calls by dose curve; further: potency means the concentration at half of the fitted maximal effect); details: CHO-K1 GR-EFC translocation, beta-gal luminescence, 2 h
In short: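 CHO-K1 cells stably expressing nuclear-localized β-gal enzyme acceptor and GR fused C-terminally to the enzyme donor fragment; ligand-driven nuclear translocation restores β-gal by complementation. Compounds titrated up to 46 uM final, 2 h at 37 °C; luminescence read.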

[6] = target: Mitogen-activated protein kinase 10 (Mus musculus) (UniProt Q61831); test: JNK3 AlphaScreen Assay (AID 530; active means well fitted curve in either direction with a large enough effect, not every such curve was filed as active;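 further: kinase came from lysate of stimulated human HepG2 cells; signal reports phosphorylation of biotinylated GST-cJun 1-79 at Ser73 with 10 µM ATP; on the % scale 0 is the no-effect control and ±100 the full control effect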)
In short: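 JNK3 came from HepG2 lysates pre-activated with IL-1beta and TNF-alpha and phosphorylated biotinylated GST-cJun (1-79) at 10 uM ATP, pH 7.6, room temperature. Compounds were titrated. AlphaScreen signal used anti-phospho-cJun (Ser73) antibody.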

[7] = target: 3',5'-cyclic-AMP phosphodiesterase 4B (Homo sapiens) (UniProt Q07343); test: qHTS Assay for Inhibitors of PDE-IV (AID 607; active means well fitted activation curve with a large enough effect in the main read-out, with a control signal flat, not every such curve was filed as active; further: % of control where 0% means no effect)
Sequence of 3',5'-cyclic-AMP phosphodiesterase 4B (Homo sapiens) (Q07343 whole entry, looked up): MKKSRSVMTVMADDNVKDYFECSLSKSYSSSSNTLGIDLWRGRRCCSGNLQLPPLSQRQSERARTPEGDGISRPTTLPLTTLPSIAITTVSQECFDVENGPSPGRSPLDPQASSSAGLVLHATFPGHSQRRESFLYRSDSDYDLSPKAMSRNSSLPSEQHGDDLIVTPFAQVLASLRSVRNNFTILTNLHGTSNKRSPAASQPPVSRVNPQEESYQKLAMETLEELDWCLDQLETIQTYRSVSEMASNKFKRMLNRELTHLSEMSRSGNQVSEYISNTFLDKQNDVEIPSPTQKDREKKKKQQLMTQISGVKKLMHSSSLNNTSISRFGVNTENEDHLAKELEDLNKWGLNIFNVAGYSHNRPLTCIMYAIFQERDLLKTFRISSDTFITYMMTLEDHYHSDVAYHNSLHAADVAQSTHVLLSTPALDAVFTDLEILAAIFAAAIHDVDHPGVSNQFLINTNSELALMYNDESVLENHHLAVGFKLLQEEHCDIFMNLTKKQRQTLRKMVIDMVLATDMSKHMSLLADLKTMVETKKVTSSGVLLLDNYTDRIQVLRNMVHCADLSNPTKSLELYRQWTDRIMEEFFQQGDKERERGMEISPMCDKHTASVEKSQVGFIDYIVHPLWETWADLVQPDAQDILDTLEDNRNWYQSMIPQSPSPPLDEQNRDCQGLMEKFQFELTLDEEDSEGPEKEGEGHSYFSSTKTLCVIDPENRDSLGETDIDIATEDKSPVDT
In short: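 ACTOne HEK293 cells carry a modified cAMP-gated CNG channel and express endogenous PDE4; plated 1000 cells/well, compounds up to 22.9 uM final. Membrane-potential dye fluorescence (ex 535/em 590) was read; parental cells received 10 uM forskolin + 100 uM RO 20-1724.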

[8] = target: Guanine nucleotide-binding protein G(i) subunit alpha-1 (Homo sapiens) (UniProt P63096); test: qHTS Assay for Inhibitors of RGS12 GoLoco Motif Activity (Green Fluorophore) (AID 879);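 further: 0% = labeled peptide with Gαi1 and full inhibition = labeled peptide alone without protein; negative values mean loss of peptide binding seen as reduced polarization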
Sequence of Guanine nucleotide-binding protein G(i) subunit alpha-1 (Homo sapiens) (P63096 whole entry, looked up): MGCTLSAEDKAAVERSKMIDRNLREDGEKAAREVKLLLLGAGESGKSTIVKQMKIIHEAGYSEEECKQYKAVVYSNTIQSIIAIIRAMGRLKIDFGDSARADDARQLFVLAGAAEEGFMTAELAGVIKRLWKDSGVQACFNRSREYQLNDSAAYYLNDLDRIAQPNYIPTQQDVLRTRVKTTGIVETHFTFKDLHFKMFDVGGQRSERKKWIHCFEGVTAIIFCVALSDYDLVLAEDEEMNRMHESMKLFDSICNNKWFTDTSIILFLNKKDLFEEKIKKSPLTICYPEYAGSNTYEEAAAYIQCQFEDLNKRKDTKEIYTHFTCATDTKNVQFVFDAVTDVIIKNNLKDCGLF
In short: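 Fluorescence polarization assay: 50 nM Gαi1 with 10 nM FITC-labeled RGS12 GoLoco peptide in 10 mM Tris pH 7.5, 150 mM NaCl, 0.1 mM GDP, 0.05% NP40, 10 min at room temperature with compound.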

[9] = target: Cytochrome P450 3A4 (Homo sapiens) (UniProt P08684); test: qHTS Assay for Activators of Cytochrome P450 3A4 (AID 885); further: nearly all actives have a fitted effect of over 65% in size
Sequence of Cytochrome P450 3A4 (Homo sapiens) (P08684 whole entry, looked up): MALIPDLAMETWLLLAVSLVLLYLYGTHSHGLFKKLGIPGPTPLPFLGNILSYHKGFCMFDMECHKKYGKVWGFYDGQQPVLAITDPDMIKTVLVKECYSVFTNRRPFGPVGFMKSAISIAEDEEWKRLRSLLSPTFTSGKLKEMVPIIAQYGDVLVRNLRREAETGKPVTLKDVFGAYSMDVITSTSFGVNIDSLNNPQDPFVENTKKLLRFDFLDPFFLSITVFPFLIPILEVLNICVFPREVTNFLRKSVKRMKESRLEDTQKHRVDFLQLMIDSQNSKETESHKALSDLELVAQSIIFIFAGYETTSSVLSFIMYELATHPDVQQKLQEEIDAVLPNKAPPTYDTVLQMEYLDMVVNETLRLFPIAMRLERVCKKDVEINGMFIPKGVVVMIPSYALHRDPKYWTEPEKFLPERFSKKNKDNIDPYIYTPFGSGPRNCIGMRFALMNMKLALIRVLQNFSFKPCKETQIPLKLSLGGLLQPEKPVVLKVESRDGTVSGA
In short: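 20nM CYP3A4 + 25uM Luciferin-PPXE (=KM), 200mM KPO4; cpd 10 min RT; NADPH regen, 60 min RT; stop w/ detection buffer, 20 min; luminescence. Normalized to 57 uM ketoconazole.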

[10] = qHTS Assay for Identification of Small Molecule Agonists for Thrombopoietin (TPO) Signaling Pathway (AID 917); further: on the % scale 0 is the no-effect control and ±100 the full control effect
In short: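 We measured Glycoprotein IIb promoter–luciferase output in IL-3-starved Ba/F3 murine cells expressing the human TPO receptor after 24 hrs at 37 C with compounds and 26 pM TPO.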

[11] = target: Muscarinic acetylcholine receptor M1 (Rattus norvegicus) (UniProt P08482); test: qHTS Assay for Antagonists of Acetylcholine Muscarinic M1 Receptor: Kinetic Measurement of Intracellular Calcium Response (AID 943);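 further: Fluo-4 calcium signal as peak divided by basal fluorescence over 4 min; nearly all actives have a fitted effect of over 75% in size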
Sequence of Muscarinic acetylcholine receptor M1 (Rattus norvegicus) (P08482 whole entry, looked up): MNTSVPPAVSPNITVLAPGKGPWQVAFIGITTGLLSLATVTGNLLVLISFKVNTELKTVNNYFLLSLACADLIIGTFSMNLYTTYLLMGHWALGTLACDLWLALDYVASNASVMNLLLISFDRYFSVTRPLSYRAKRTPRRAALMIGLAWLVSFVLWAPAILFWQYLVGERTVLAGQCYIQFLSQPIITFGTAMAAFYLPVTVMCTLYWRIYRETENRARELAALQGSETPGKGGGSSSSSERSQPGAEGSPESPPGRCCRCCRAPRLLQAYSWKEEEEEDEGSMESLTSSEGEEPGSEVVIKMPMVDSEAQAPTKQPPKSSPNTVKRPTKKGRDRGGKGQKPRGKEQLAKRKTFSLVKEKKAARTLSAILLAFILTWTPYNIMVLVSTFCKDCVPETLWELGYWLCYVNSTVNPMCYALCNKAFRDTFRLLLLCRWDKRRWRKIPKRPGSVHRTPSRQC
In short: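 CHO cells stably expressing rat M1 were loaded with no-wash Fluo-4 dye for 1 h at 37C, pre-incubated 10 min with compound, then challenged with EC80 carbachol (100 nM final); kinetic calcium read 4 min, peak/basal ratio.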

[12] = target: Muscarinic acetylcholine receptor M1 (Rattus norvegicus) (UniProt P08482); test: qHTS Assay for Antagonists of Acetylcholine Muscarinic M1 Receptor: Measurement of IP-One Response (AID 944); further: nearly all actives have a fitted effect of over 75% in size
In short: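 CHO cells expressing rat M1 receptor, recovered overnight, were pre-incubated 10 min with compound, then stimulated 30 min with carbachol at EC80 (200 nM) in LiCl-containing buffer, pH 7.4. IP1 accumulation was read by HTRF (620/665 nm).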

[13] = target: Pyruvate kinase (Leishmania mexicana) (UniProt Q27686); test: qHTS Validation Assay for Inhibitors of Leishmania Mexicana Pyruvate Kinase (AID 945);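 further: 0% = DMSO only neutral control wells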
Sequence of Pyruvate kinase (Leishmania mexicana) (Q27686 2-499 E452W): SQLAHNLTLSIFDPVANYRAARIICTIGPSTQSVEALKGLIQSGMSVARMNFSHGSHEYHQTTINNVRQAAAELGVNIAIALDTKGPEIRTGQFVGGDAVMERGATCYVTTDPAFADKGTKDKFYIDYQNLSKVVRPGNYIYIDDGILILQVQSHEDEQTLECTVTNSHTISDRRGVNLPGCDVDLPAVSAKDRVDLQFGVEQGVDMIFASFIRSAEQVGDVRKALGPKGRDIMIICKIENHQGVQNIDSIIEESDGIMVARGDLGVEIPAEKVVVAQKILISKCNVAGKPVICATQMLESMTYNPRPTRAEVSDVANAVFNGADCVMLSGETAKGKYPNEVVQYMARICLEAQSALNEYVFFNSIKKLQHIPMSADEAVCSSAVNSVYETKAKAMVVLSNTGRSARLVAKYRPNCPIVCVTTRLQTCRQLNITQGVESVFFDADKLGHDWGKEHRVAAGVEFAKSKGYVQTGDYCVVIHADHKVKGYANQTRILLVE
In short: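 Eight-point qHTS titrations in triplicate, data normalized to DMSO neutral control. Reaction: 0.2 nM LmPYK E451W mutant, 0.5 mM PEP, 0.1 mM ADP, 7 mM MgCl2, pH 7.2, one hour at room temperature; luminescent ATP detection.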

[14] = target: Pyruvate kinase PKM (Homo sapiens) (UniProt P14618); test: qHTS Assay for Activators of Human Muscle Pyruvate Kinase (AID 954; active means well fitted curve in the direction sought with a large enough effect, not every such curve was filed as active;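 further: 0% = uninhibited enzyme and -100% = no enzyme or full thiadiazolimine inhibition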)
Sequence of Pyruvate kinase PKM (Homo sapiens) (P14618 whole entry, looked up): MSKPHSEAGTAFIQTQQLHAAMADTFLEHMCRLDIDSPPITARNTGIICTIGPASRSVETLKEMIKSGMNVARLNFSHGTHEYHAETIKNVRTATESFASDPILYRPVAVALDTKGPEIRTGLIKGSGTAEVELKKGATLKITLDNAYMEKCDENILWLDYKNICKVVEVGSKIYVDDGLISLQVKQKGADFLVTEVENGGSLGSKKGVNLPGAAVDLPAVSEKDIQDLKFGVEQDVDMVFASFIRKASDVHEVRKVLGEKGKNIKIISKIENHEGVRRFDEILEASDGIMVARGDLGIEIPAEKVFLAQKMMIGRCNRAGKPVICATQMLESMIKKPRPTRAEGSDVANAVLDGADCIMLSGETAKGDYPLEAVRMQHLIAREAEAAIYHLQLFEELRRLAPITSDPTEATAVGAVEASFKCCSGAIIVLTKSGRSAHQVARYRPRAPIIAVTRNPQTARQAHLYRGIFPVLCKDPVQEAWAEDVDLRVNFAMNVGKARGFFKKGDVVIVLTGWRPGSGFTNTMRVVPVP
In short: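 Luminescence from a luciferase ATP-detection/stop reagent reported PKM2 activity. Reactions contained 0.1 nM purified human enzyme, 0.5 mM PEP, 0.1 mM ADP and 7 mM MgCl2 at pH 7.2, run 1 h at RT.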

[15] = target: Alpha-galactosidase A (Homo sapiens) (UniProt P06280); test: Counterscreen for Glucocerebrosidase Inhibitors: qHTS Assay for Human alpha-Galactosidase at pH 4.5 (AID 992); further: 0% is about no effect
Sequence of Alpha-galactosidase A (Homo sapiens) (P06280 whole entry, looked up): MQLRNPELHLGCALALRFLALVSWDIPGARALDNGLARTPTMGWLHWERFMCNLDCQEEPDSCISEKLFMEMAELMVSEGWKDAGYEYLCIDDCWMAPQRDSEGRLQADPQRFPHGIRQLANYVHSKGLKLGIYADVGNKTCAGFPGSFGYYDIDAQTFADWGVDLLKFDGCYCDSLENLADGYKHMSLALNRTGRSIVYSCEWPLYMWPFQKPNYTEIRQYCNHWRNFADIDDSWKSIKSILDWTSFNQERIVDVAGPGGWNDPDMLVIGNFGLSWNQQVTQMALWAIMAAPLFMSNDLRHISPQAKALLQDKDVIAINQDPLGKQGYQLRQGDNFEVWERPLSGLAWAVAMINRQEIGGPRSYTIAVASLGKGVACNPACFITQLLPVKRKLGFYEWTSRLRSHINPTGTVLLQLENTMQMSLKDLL
In short: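 Enzyme at 2 nM final was combined with compound (0.7 nM to 77 uM) and 80 uM 4-methylumbelliferyl alpha-D-galactopyranoside in 50 mM citric acid, 0.005% Tween-20, pH 4.5. After 20 min at room temperature, fluorescence was read (Ex 365/Em 440 nm); AC50 came from Hill fits.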

[16] = target: alpha-glucosidase (Oryza sativa, rice) (UniProt Q653V4); test: Counterscreen for Glucocerebrosidase Inhibitors: qHTS Assay for Rice alpha-Glucosidase at pH 5.0 (AID 997);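 further: 0% = full activity with enzyme and -100% = basal without enzyme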
In short: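 Rice alpha-glucosidase (4 nM final) with 400 uM 4-methylumbelliferyl-alpha-D-glucopyranoside in citrate buffer pH 5.0, 20 min at room temperature, stopped at pH 10; fluorescence 365/440 nm, compounds 0.7 nM–77 uM, AC50 from Hill fits.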

[17] = Validation of Assay for Modulators of Lamin A Splicing (AID 1459; active means well fitted curve in the direction sought with a large enough effect in the signal ratio; the % refers to the signal ratio;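 further: cells exposed to compound for two days before reading; 0% is about no effect; ratio rise marks activators and ratio drop marks inhibitors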)
In short: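 Splicing correction is reported by an EGFP-containing lamin A minigene in stably transfected S3 HeLa cells, while DsRed2 controls for viability and nonspecific signal. Cells are exposed to compounds for 48 hrs before the GFP over RFP ratio is taken.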

[18] = target: DNA repair nuclease/redox regulator APEX1 (Homo sapiens) (UniProt P27695); test: qHTS Validation Assay for Inhibitors of the Human Apurinic/apyrimidinic Endonuclease 1 (APE1) (AID 1705)
Sequence of DNA repair nuclease/redox regulator APEX1 (Homo sapiens) (P27695 whole entry, looked up): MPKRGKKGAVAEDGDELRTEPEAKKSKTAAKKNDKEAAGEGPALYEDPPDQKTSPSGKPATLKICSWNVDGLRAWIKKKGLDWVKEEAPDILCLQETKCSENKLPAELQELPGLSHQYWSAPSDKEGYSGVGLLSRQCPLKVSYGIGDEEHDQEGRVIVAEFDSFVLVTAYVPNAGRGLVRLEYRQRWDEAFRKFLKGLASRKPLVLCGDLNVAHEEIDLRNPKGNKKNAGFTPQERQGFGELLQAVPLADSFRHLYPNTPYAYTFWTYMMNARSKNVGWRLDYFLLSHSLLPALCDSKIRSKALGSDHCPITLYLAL
In short: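 Endonuclease activity of human APE1 is followed as dequenching when the enzyme incises a tetrahydrofuran abasic site in a short duplex labelled 5'-TAMRA/3'-BHQ-2 (50 nM final), after 15 min enzyme–compound preincubation at room temperature.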

[19] = Counterscreen for APE1 Inhibitors: Fluorescent Dye Displacement Validation Assay (AID 1707);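 further: plate controls were ThO with dsDNA and no compound for no effect and ThO without dsDNA for full effect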
In short: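 Thiazole Orange displacement from dsDNA: 250 nM ThO with 50 nM TAMRA-labelled abasic-site (tetrahydrofuran) duplex in 50 mM Tris-HCl pH7.5, 50mM NaCl, 2 mM MgCl2, 0.01% Tween-20. Loss of endpoint fluorescence (ex 480 nm, em 540 nm) flags DNA binders.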

[20] = target: Endonuclease 4 (Escherichia coli (strain K12)) (UniProt P0A6C1); test: Counterscreen for APE1 Inhibitors: qHTS Validation Assay for Inhibitors of Endonuclease IV (AID 1708); further: on the % scale 0 is the no-effect control and ±100 the full control effect
In short: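 2 nM enzyme was preincubated with compounds for 15 min at room temperature in 50 mM Tris-HCl pH 7.5, 50 mM NaCl, 2 mM MgCl2, 1 mM DTT, 0.01% Tween-20. 50 nM THF-abasic TAMRA/BHQ-2 duplex substrate started the reaction.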

COC(=O)c1c(-c2cc(OC)c(OC)c(OC)c2)c2ccnc(OCc3ncccn3)c2c(=O)n1Cc1ccnc(C)c1
inactive: activity change, negative = inhibition [1] -4.4% | activity change, negative = inhibition [2] 4.39% | activity, negative = inhibition [3] -8.52% | Potency [4] > 46 µM | Potency [5] > 46 µM | Potency [6] | Potency [7] | outcome [8] | Potency [9] | Potency [10] | Potency [11] | Potency [12] | Potency [13] | outcome [14] | outcome [15] | outcome [16] | outcome [17] | Potency [18] | Potency [19] | Potency [20]
